± gives the standard deviation.
Key:
Details in all cases: modulator concentration 10 µM
[1] = test system: RAW-Dual (murine macrophage reporter line); assay: NF-kB reporter (SEAP) activity fold change vs agonist alone; higher = enhanced NF-kB activity
Outline: (§1)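 Compound reached 10 μM final in each well by pin transfer, onto RAW-Dual murine macrophage reporter cells seeded at 50 000 per well in 384-well plates. After 1 hour at 37 °C, the cells were stimulated overnight with a PRR agonist. SEAP in the supernatant was read with QUANTI-Blue at 620 nm absorbance for NF-κB, and Lucia luciferase was read with QUANTI-Luc luminescence for IRF. Each signal was turned into fold change against the mean agonist-only control on the same plate, and two replicate plates were averaged with propagated errors.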

[2] = test system: RAW-Dual (murine macrophage reporter line); assay: IRF reporter (Lucia luciferase) activity fold change vs agonist alone; higher = enhanced IRF activity
Outline: as §1

[3] = test system: RAW-Dual (murine macrophage reporter line); assay: viability score (confluency relative to resting cells, overnight) (fraction); higher = more viable, active = viable (0.7 or more)
Outline: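 RAW-Dual macrophages in 384-well plates were incubated overnight with compound, final concentration 10 μM. Confluency images from IncuCyte were processed in IncuCyte software into two masks covering all imaged wells. The viability score is each well's confluency relative to resting cells, and a compound met the cutoff when both masks exceeded 70% of resting cells.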

[4] = agonist: CpG ODN 1826 0.5 ug/mL

Structure (SMILES)	NF-kB reporter [1, 4]	NF-kB reporter ([1]; agonist: LPS 0.1 ug/mL)	NF-kB reporter ([1]; agonist: MPLA […])	IRF reporter ([2]; agonist: 3'3'-cGAMP 10 ug/mL)	IRF reporter ([2]; agonist: LPS 0.1 ug/mL)	IRF reporter ([2]; agonist: MPLA […])	viability score [3]
O=C(C1COCC(=O)N1Cc1ccccc1)N1CCN(c2cccc(Cl)c2)CC1 (centres undefined)	1.01 ± 0.05	1.09 ± 0.089	1.08 ± 0.064	1.01 ± 0.051	1.24 ± 0.075	1.29 ± 0.11	1.01 (active)
CC(=O)c1c(C)c2cnc(Nc3ccc(N4CCNCC4)cn3)nc2n(C2CCCC2)c1=O.Cl	1.27 ± 0.47	1.14 ± 0.064	1.22 ± 0.1	0.363 ± 0.014	0.898 ± 0.16	0.966 ± 0.16	0.982 (active)
CC(CCc1ccccc1)NCC(O)c1ccc(O)c(C(N)=O)c1.Cl (centres undefined)	1.04 ± 0.15	1.18 ± 0.088	1.1 ± 0.061	0.944 ± 0.033	1.11 ± 0.095	1.22 ± 0.23	0.984 (active)
O=C(c1cc2ccccc2o1)N1CC(N2C(=O)CCC2=O)C1	0.894 ± 0.054	0.957 ± 0.076	1.05 ± 0.066	1.03 ± 0.055	1.32 ± 0.26	1.44 ± 0.38	0.985 (active)
CCS(=O)(=O)N1CC(CC#N)(n2cc(-c3ncnc4[nH]ccc34)cn2)C1	0.943 ± 0.099	1.13 ± 0.091	2.88 ± 0.17	0.189 ± 0.016	0.338 ± 0.035	0.517 ± 0.07	0.506 (inactive)
Cc1c(C(=O)NN2CCCCC2)nn(-c2ccc(Cl)cc2Cl)c1-c1ccc(Cl)cc1	0.799 ± 0.037	1.25 ± 0.11	0.981 ± 0.075	0.282 ± 0.015	0.618 ± 0.13	0.752 ± 0.17	1 (active)
O=c1ccc(-c2ccncc2)nn1CC1CCN(CC(F)(F)F)CC1	0.924 ± 0.046	0.973 ± 0.077	0.955 ± 0.051	0.858 ± 0.043	0.884 ± 0.07	0.832 ± 0.17	0.964 (active)
COC(=O)C1=C(C)NC2=C(C(=O)CC(C)(C)C2)C1c1ccc(OC)c(O)c1 (centres undefined)	1.02 ± 0.095	0.981 ± 0.055	1.01 ± 0.069	1.01 ± 0.077	1.13 ± 0.16	1.05 ± 0.065	1.01 (active)
O=S1(=O)Nc2c(ccc3cccnc23)-c2ccccc21	0.603 ± 0.086	1.38 ± 0.1	2.34 ± 0.22	15 ± 0.57	0.755 ± 0.23	0.29 ± 0.079	0.671 (inactive)
CC(C)(C)C(=O)OCOP(=O)(COCCn1cnc2c(N)ncnc21)OCOC(=O)C(C)(C)C	1.69 ± 0.25	1.36 ± 0.11	1.65 ± 0.1	1.81 ± 0.096	5.89 ± 0.5	3.2 ± 0.43	0.788 (active)
COc1ccccc1N1CCN(CC(O)COc2cccc3ccccc23)CC1.Cl.Cl (centres undefined)	0.595 ± 0.13	0.696 ± 0.13	0.725 ± 0.048	0.654 ± 0.03	1.17 ± 0.34	1.17 ± 0.22	0.97 (active)
Cc1cncc(CN2CCC(=C3c4ccc(Cl)cc4CCc4cccnc43)CC2)c1.O=C(O)/C=C/C(=O)O	1.46 ± 0.14	1.19 ± 0.096	1.73 ± 0.23	0.931 ± 0.097	0.799 ± 0.092	1.29 ± 0.16	1 (active)

Source: the supplement of paper PMC10646978
